Test results reported in PubChem BioAssay AID485347 (National Center for Advancing Translational Sciences (NCATS), 2010).
The whole screen tested about 340,000 compounds, of which about 1,200 (0.35%) were called active. The sample as a whole holds a higher share of actives than the screen did. A number with no mark means an inactive call.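 The calls were made as follows: active = potentiation over 3 SD above the plate norm (cut at about 30% in these data); inactive = the rest.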
Also: 0% is about no effect.

These molecules were tested against D(2) dopamine receptor (Homo sapiens) (UniProt P14416) (assay: HTS Assay for Positive Allosteric Modulators of the Human D2 Dopamine Receptor: Primary Screen for Potentiators). Conditions: HEK293 T-REx D2, calcium flux, EC20 dopamine potentiation; at 10 µM; active compounds read high.
Sequence of D(2) dopamine receptor (Homo sapiens) (P14416 whole entry, looked up): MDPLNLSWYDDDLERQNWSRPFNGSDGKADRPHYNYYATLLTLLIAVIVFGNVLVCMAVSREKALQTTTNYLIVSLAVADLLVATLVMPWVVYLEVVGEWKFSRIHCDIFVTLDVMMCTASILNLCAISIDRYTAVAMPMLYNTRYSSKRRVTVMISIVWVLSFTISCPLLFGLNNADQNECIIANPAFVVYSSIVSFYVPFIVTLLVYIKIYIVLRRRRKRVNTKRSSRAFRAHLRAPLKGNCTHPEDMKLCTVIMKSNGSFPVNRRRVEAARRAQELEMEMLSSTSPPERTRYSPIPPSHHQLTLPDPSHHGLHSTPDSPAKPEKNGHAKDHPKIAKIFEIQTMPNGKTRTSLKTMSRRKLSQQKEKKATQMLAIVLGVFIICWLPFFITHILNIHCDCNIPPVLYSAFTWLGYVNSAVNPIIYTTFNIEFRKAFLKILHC
Source text: NIH Chemical Genomics Center [NCGC] NIH Molecular Libraries Probe Centers Network [MLPCN] MLPCN Grant: NS064831-01 Assay Submitter (PI): David Sibley Dopamine receptors (DARs) are involved in the etiology and/or therapy of a number of neuropsychiatric and endocrine disorders. For instance, all receptor-based antiparkinsonian drugs work via stimulating the D2 DAR subtype whereas all FDA-approved antipsychotic agents are antagonists of this receptor. […] There are three different types of allosteric modulators that we are seeking, two of which will stimulate or augment receptor signaling, allosteric agonists and potentiators, while the third, allosteric antagonists, will attenuate receptor signaling. The present primary screening assay measures compound potentiation of an EC20 dopamine response by tracking calcium flux in a […], inducible Hek293 Trex D2 cell line.
Freshly passaged cells are plated in 1536 well black, clear bottom plates at a density of 4000 cells/well in 3 ul of complete media containing 1x tetracycline inducer. After an overnight incubation at 30 C in 5% CO2, cells are loaded with 2 ul of the no wash Calcium Assay Kit (ABD Bioquest) and incubated at room temperature for 30 to 90 minutes. A 10 cycle (1 second/cycle) baseline measurement is taken and then the FDSS online 1536 pintool delivers 23 nl of compound library (as well as dopamine controls) to the plate. The plate is measured for kinetically at 1 cycle/sec for 180 seconds and is considered to be the agonist portion of the assay (eg, compounds which activate a positive calcium response during this portion are flagged as potential agonists). Following the 180 second read, 1 ul of an EC20 of dopamine is delivered by an onboard pipette head. Measurements are taken kinetically for an additional 180 seconds.
For `Cc1ccc(NC(=O)N(Cc2ccc3c(c2)OCO3)C2CCN(Cc3ccccc3)CC2)cc1F`, the potentiation was 2.88%. With `COc1ccccc1N1CCN(C(CNC(=O)Oc2ccccc2)c2cccnc2)CC1` (stereo not given) the potentiation was -0.508%. `O=C(NCC(c1cccnc1)N1CCN(c2ccccc2)CC1)Oc1ccccc1` (stereo not given) was tested, and the potentiation was 43.6% (active). With `COC(=O)C(c1ccccc1)N1CCCCCC1` (stereo not given) the potentiation was 5.6%. Work on `Cc1cccc(Cn2cccc(C(=O)Nc3ccc4c(c3)OCCO4)c2=O)c1` yielded a potentiation of -8.38%.
